# Source: PubChem BioAssay
# Peg3 promoter: reduces Peg3 promoter-driven luciferase expression in HeLa; HeLa PEG-Prom luciferase reporter, luminescence, overnight; actives 1.7% (n = 360,000); inhibition, % at 20 µM;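 active = inhibition of at least 50% at 20 µM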
# MITF TRPM1 inh: inhibitors of MITF-driven TRPM1 promoter in melanoma cells. SK-MEL-5 TRPM1 promoter luciferase, 24 h. inhibition, % at 12.5 µM. actives 0.83% (n = 330,000). AID 488899;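 active = mean inhibition across replicates of 60% or more, whatever share of single replicates reaches that level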
# CHOP inh: blocks CHOP induction under ER stress | CHO-K1 CHOP-promoter luciferase, tunicamycin-induced, 15-18 h | inhibition, % at 10 µM | actives 3.8% (n = 220,000) | AID 2732;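 active = compounds that reduced the stress-induced luciferase reporter signal by more than about 70% of percent inhibition, limit read from the data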;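 also: 0% = tunicamycin plus vehicle and 100% = wells without tunicamycin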
# KKLEB cytotox: CF airway cell cytotoxicity counter-screen; activity change (cytotoxicity), % at 5 µM; AID 602141; actives 0.36% (n = 360,000); KKLEB CF airway cells viability, ATPlite luminescence, overnight; stronger effect = lower value; cells stimulated with P. aeruginosa culture filtrate;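 active = corrected activity change at or below -50% at 5 µM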
# HIF-2a block: blocks HIF-2a reporter activity | 786-0 RCC cells HIF-2a reporter, luciferase luminescence, overnight | inhibition, % at 18.8 µM | actives 0.72% (n = 360,000) | AID 624352;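 active = inhibition of the luminescence signal of 40% or more relative to plate controls, in a single-dose primary screen at 18.75 µM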
# CF NFkB inh: blocks PAF-induced NF-kB reporter in cystic fibrosis cells. KKLEB NF-kB-GFP reporter, GFP fluorescence overnight. AID 588850. inhibition, % at 5 µM. actives 0.86% (n = 360,000);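 active = at least 50% inhibition at 5 µM, scaled per plate between neutral and stimulator controls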;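 also: PAF is a Pseudomonas aeruginosa culture filtrate used as stimulus; plate controls were PAF-stimulated DMSO wells for no effect and unstimulated DMSO wells for full effect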
# * = called active by the depositor; nt = no result given. Only some compounds are listed: those with a hit (about 4.3% of all), similar ones and a draw of the others.
SMILES,Peg3 promoter,MITF TRPM1 inh,CHOP inh,KKLEB cytotox,HIF-2a block,CF NFkB inh
OC(c1cccc(Cl)c1)c1ncc(-c2cccc(C(F)(F)F)c2)[nH]1 (configuration not stated),26.4,nt,nt,-9.3,-1.2,11.9
c1ccc(CNc2nc(NCc3cccs3)nc3ccsc23)cc1,11.0,nt,nt,-20.2,-8.0,-0.3
CN(CC(=O)Nc1ccc(Cl)c(C(F)(F)F)c1)C(=O)Cc1ccsc1,13.0,-1.9,nt,-17.5,5.4,16.6
Cc1ccc(S(=O)(=O)C=CS(=O)(=O)c2ccc(C)cc2)cc1,95.4*,nt,nt,-37.4,52.4*,96.5*
NC(=O)C1CCN(c2ncnc3c2c(-c2ccccc2)cn3-c2ccccc2)CC1,61.5*,-5.2,38.7,-2.7,22.3,17.2
CCCC(=O)c1ccc(N2CCN(C(=O)c3ccc(Br)cc3)CC2)c(F)c1,24.3,12.9,73.2*,1.2,14.0,-8.6
O=C(Nc1nc2ccccc2s1)c1ccc(N2CCCCC2)c([N+](=O)[O-])c1,-118.3,-10.8,79.4*,12.4,-87.2,2.9
Cc1nnsc1S(=O)c1ccc(Cl)cc1 (configuration not stated),16.6,8.5,nt,2.9,8.6,-9.2
NC1(C(=O)O)CCc2cc(C(=O)O)ccc21 (configuration not stated),nt,nt,-6.7,nt,nt,nt
COc1ccccc1N1CCN(Cc2cc(Br)c(O)c3ncccc23)CC1,19.9,70.8*,nt,-9.2,11.7,12.8
Cc1nc(SCC(=O)c2cc3ccccc3oc2=O)c(C#N)c(-c2ccccc2)c1C(=O)Nc1ccccc1,32.7,10.6,94.7*,-43.4,12.0,30.5
O=C1OCCC1Sc1nc2ccccc2c(=O)n1Cc1ccccc1 (configuration not stated),-7.8,16.5,14.3,3.8,15.5,-1.0
Cc1cc(C)c(C)c(S(=O)(=O)NC2CCN(Cc3ccccc3)CC2)c1C,17.0,-18.3,79.4*,-4.9,13.6,1.9
COc1ccc(C(CCNCc2ccc(N(C)C)cc2)c2ccccc2)cc1 (configuration not stated),106.7*,33.2,nt,2.5,19.5,6.2
O=C(CN1C(=O)/C(=C/c2ccc(C(F)(F)F)cc2)Sc2ccccc21)NCCCN1CCOCC1,6.7,-15.4,nt,-8.7,-17.7,19.8
CCCCN(C(=O)c1oc2ccc(OCC)cc2c1C)c1c(N)n(CCCC)c(=O)[nH]c1=O,-13.0,-0.8,nt,-13.8,0.0,18.3
COc1ccc(Br)cc1CN1CCC(N2CCCC2)CC1,-14.6,-1.8,nt,-1.7,16.4,-0.1
Cc1cccc(NC(=O)CN(c2ccc(C(C)C)cc2)S(=O)(=O)c2c(C)nn(C)c2C)n1,3.8,14.9,38.0,9.0,9.2,4.8
CCOc1ccccc1N1CCN(Cc2cccc(OC)c2O)CC1,14.4,-1.7,57.2,2.5,-6.0,0.9
CCOc1cc(CNCCCN2CCOCC2)cc(Br)c1OCc1ccccc1Cl,110.8*,36.8,57.3,-54.9*,13.1,35.0
O=C(CCCOc1ccccc1)NC(=S)Nc1ccccc1,-24.0,-9.8,32.4,2.8,-71.8,-15.4
CC1(C)OC(=O)C(=CNC(=O)c2c(F)cccc2F)C(=O)O1,11.8,6.2,72.5*,5.2,3.1,-2.6
O=C1c2c(Br)c(Br)c(Br)c(Br)c2C(=O)N1c1ccccn1,52.2*,27.5,nt,3.8,39.9,-4.7
CCCCc1ccc(/C=C2/C(=O)ON=C2c2ccccc2)s1,-8.3,-9.5,34.0,2.7,12.3,-8.9
O=C(Cn1cnc2c(oc3ccccc32)c1=O)NCc1ccccc1,-35.9,-5.6,-6.8,-0.2,-46.3,2.3
O=C(COc1ccc(Br)cc1)NNC(=O)c1cc(S(=O)(=O)N2CCOCC2)ccc1Cl,5.8,2.1,nt,-30.8,18.9,7.8
OC1C2COC(O2)C2OC(c3ccccc3)OC12 (configuration not stated),-4.8,nt,nt,-5.5,-9.0,6.1
COc1cc(/C=C2\SC(=O)N(c3cccc(Cl)c3)C2=O)cc([N+](=O)[O-])c1O,15.6,7.0,105.2*,3.2,-43.5,16.8
CC(C(=O)Nc1cccc(C#N)c1)N(C)CCOc1ccccc1 (configuration not stated),14.5,-5.9,nt,-14.4,4.4,6.7
